Among the data in PubChem BioAssay (NCI) are growth values, retold here.

Each structure is given as a SMILES string. This is part of a sample that, as a whole, favours compounds with a hit. Of some 83,000 tested, about 20% had one in any assay.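 For each line, cells grew in 96-well plates with the test compound present at a single concentration for 48 hours.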 Calls of active or inactive are those of the source. The calls were made as follows: active = growth percent below 10; inactive = the rest.

The test system of the first assay is LOX IMVI melanoma. Put plainly: NCI-60 one-dose screen, 48 h (100 = growth as untreated, 0 = no growth, -100 = all killed). To be noted: 10 µM unless noted.
For the molecule `COc1ccc(C2=CC(c3cc(OC)c(OC)c(OC)c3)NC(=O)N2)cc1OC` (stereo not drawn), the growth was 7.04% (active).
In the case of `O=C(CCl)N(C1CCCCC1)C1CCCCC1`, the growth was -3.14% (active).
Still for that read-out and setting: with `CNC(=S)NNC(=O)C1CC1` the figure was 99.9% (inactive).
Still for that read-out and setting: with `COc1ccc(/C=C(\C#N)c2cc(OC)c3c(c2)OCO3)cc1` the figure was 19.2% (inactive); with `Cc1ccc2nc(Cl)cc(=O)n2c1`, 112% (inactive); with `O=c1cc(Cc2ccc([N+](=O)[O-])cc2)[nH]c(=O)[nH]1`, 103% (inactive).
Still for that read-out and setting: the result for `CC1=C(C#N)C(=O)NC(C)C1` (stereo not drawn) reads 90.4% (inactive); that for `CNc1ccc(Br)c2c1C(=O)c1ccccc1C2=O`, 102% (inactive).
In the case of `Cc1ccc(S(=O)(=O)C2=C3C(=C(c4ccccc4)c4ccccc43)CN(S(=O)(=O)c3ccc(C)cc3)C2)cc1`, the growth was -76.5% (active).
The same measure, in the same setting: the result for `C=C(C)[C@@H]1C[C@@H]2Cc3cc(F)ccc3N1O2` reads 94.6% (inactive); that for `NC(N)=Nc1nc2ccccc2o1`, 95.5% (inactive).
On the same count and under the same terms, the result for `CC(C)(C)OC(=O)NC(CSCc1ccccc1)C(=O)ON1C(=O)CCC1=O` (stereo not drawn) reads 104% (inactive); that for `COc1ccc(CN2CCc3c(Sc4ccccc4)nc(N)nc3C2=O)c(OC)c1`, 71.3% (inactive); that for `COc1cc(/C=C/C(=O)c2ccc(Nc3ncnc4cc(OC)c(OC)cc34)cc2)cc(OC)c1`, 88.3% (inactive).
Consider `S=C1CC(=S)NC(=S)N1`, for which the growth was 94.6% (inactive).
The same measure, in the same setting: with `COc1ccc2c(c1)[nH]c(=O)c1c3cccc(F)c3cn21` the figure was 38.8% (inactive).
The same measure, in the same setting: the result for `NC1=NN(O)C2=CC([N+](=O)[O-])C=CC2=N1` (stereo not drawn) reads 83.7% (inactive); that for `C=C[C@@H]1C[C@@H]2Cc3cc(Cl)ccc3N1O2`, 92.5% (inactive); that for `CN(C)CCCC(C#N)c1ccccc1` (stereo not drawn), 103% (inactive).
The same measure, in the same setting: with `C=C1CCC2C3(C)COC(c4ccc(N(C)C)cc4)OC3CCC2(C)C1C/C=C1/C(=O)OCC1O` (stereo not drawn) the figure was 11.9% (inactive); with `COc1ccc(-c2cn(-c3cccc(C(=O)/C=C/c4cc(OC)c(OC)c(OC)c4)c3)c(=O)[nH]2)cc1OC`, 69.4% (inactive).
Take `C=C[C@@H]1C[C@@H]2Cc3cc(F)ccc3N1O2`: the growth was 104% (inactive).
Same read-out and setting: with `COc1ccc2c(c1)cn1c3ccc(OC)cc3[nH]c(=O)c21` the figure was -79.5% (active).
Still for that read-out and setting: the result for `C=C[C@@H]1C[C@H](O)Cc2ccccc2N1` reads 104% (inactive); that for `NC(=S)N/N=C1\CCCC(C(F)(F)F)C1` (stereo not drawn), 78% (inactive).
For `Cn1c(=O)c2[nH]c(C3CC=CCC3)nc2n(C)c1=O` (stereo not drawn), the growth was 105% (inactive).
Consider `N#C/C(=C1C=C/C(=N/O)C(Cl)=C/1)c1ccc(Cl)cc1`, for which the growth is 7.65% (active).
Still for that read-out and setting: with `COc1ccc(C(=O)n2nc(/C=C/c3ccc(O)c(OC)c3)cc2/C=C/c2ccc(O)c(OC)c2)cc1` the figure was 4.5% (active); with `C=C[C@@H]1C[C@H](O)Cc2c(C)cc(C)cc2N1`, 77.6% (inactive); with `Cn1ncc2c(Sc3ccc(Cl)cc3)ncnc21`, 78.3% (inactive).
The same measure, in the same setting: with `COc1cc(/C=C/c2cc(/C=C/c3ccc(O)c(OC)c3)n(C(N)=O)n2)ccc1O` the figure was 1.48% (active); with `CO[C@H]1NC(=O)N(S(=O)(=O)c2ccc(Cl)cc2)[C@@H]1OC`, 105% (inactive).
As for `COc1ccc2[nH]c(=O)c3c4ccccc4cn3c2c1`, the growth was 4.23% (active).
Still for that read-out and setting: the result for `Nc1ncnc2c1c(-c1ccc(Oc3ccccc3)cc1)nn2C[C@@H]1SSC[C@@H]1O` reads -20.5% (active); that for `C[n+]1c(/C=C/c2c(O)ccc3ccccc23)ccc2ccccc21`, -65.1% (active); that for `Cc1ccc(S(=O)(=O)n2cc(C(=O)C(=O)N3CCOCC3)c3ccccc32)cc1`, 83.9% (inactive).
Same read-out and setting: the result for `COc1ccc2c(c1)[nH]c(=O)c1c3cc(OC)ccc3cn21` reads -76.9% (active); that for `C=C[C@@H]1C[C@@H]2Cc3c(C)cc(C)cc3N1O2`, 88.4% (inactive).
Turning to `C=C[C@@H]1C[C@H](O)Cc2cc(F)ccc2N1`, the growth is 94.2% (inactive).

For another assay, the system named is SK-MEL-28 melanoma. The assay is described as above. To be noted: 10 µM unless noted.
Consider `COc1ccc(C2=CC(c3cc(OC)c(OC)c(OC)c3)NC(=O)N2)cc1OC` (stereo not drawn), for which the growth is 40% (inactive).
For `O=C(CCl)N(C1CCCCC1)C1CCCCC1`, the growth was 104% (inactive).
On to `CNC(=S)NNC(=O)C1CC1`, for which the growth was 113% (inactive).
With `COc1ccc(/C=C(\C#N)c2cc(OC)c3c(c2)OCO3)cc1`, the growth was 67.8% (inactive).
With `Cc1ccc2nc(Cl)cc(=O)n2c1`, the growth is 120% (inactive).
Same read-out and setting: with `O=c1cc(Cc2ccc([N+](=O)[O-])cc2)[nH]c(=O)[nH]1` the figure was 114% (inactive); with `CC1=C(C#N)C(=O)NC(C)C1` (stereo not drawn), 101% (inactive).
As to `CNc1ccc(Br)c2c1C(=O)c1ccccc1C2=O`, the growth was 115% (inactive).
As to `Cc1ccc(S(=O)(=O)C2=C3C(=C(c4ccccc4)c4ccccc43)CN(S(=O)(=O)c3ccc(C)cc3)C2)cc1`, the growth is 88% (inactive).
Still for that read-out and setting: with `C=C(C)[C@@H]1C[C@@H]2Cc3cc(F)ccc3N1O2` the figure was 107% (inactive); with `NC(N)=Nc1nc2ccccc2o1`, 95.5% (inactive); with `CC(C)(C)OC(=O)NC(CSCc1ccccc1)C(=O)ON1C(=O)CCC1=O` (stereo not drawn), 120% (inactive).
The same measure, in the same setting: with `COc1ccc(CN2CCc3c(Sc4ccccc4)nc(N)nc3C2=O)c(OC)c1` the figure was 90.9% (inactive); with `COc1cc(/C=C/C(=O)c2ccc(Nc3ncnc4cc(OC)c(OC)cc34)cc2)cc(OC)c1`, 114% (inactive).
Still for that read-out and setting: the result for `S=C1CC(=S)NC(=S)N1` reads 108% (inactive); that for `COc1ccc2c(c1)[nH]c(=O)c1c3cccc(F)c3cn21`, 61.4% (inactive); that for `NC1=NN(O)C2=CC([N+](=O)[O-])C=CC2=N1` (stereo not drawn), 117% (inactive).
`C=C[C@@H]1C[C@@H]2Cc3cc(Cl)ccc3N1O2`: the growth is 103% (inactive).
Same read-out and setting: the result for `CN(C)CCCC(C#N)c1ccccc1` (stereo not drawn) reads 119% (inactive); that for `C=C1CCC2C3(C)COC(c4ccc(N(C)C)cc4)OC3CCC2(C)C1C/C=C1/C(=O)OCC1O` (stereo not drawn), 94.9% (inactive); that for `COc1ccc(-c2cn(-c3cccc(C(=O)/C=C/c4cc(OC)c(OC)c(OC)c4)c3)c(=O)[nH]2)cc1OC`, 98.9% (inactive).
For the molecule `C=C[C@@H]1C[C@@H]2Cc3cc(F)ccc3N1O2`, the growth is 115% (inactive).
Same read-out and setting: with `COc1ccc2c(c1)cn1c3ccc(OC)cc3[nH]c(=O)c21` the figure was 61% (inactive); with `C=C[C@@H]1C[C@H](O)Cc2ccccc2N1`, 112% (inactive).
The same measure, in the same setting: with `NC(=S)N/N=C1\CCCC(C(F)(F)F)C1` (stereo not drawn) the figure was 111% (inactive); with `Cn1c(=O)c2[nH]c(C3CC=CCC3)nc2n(C)c1=O` (stereo not drawn), 117% (inactive); with `N#C/C(=C1C=C/C(=N/O)C(Cl)=C/1)c1ccc(Cl)cc1`, 101% (inactive).
On the same count and under the same terms, with `COc1ccc(C(=O)n2nc(/C=C/c3ccc(O)c(OC)c3)cc2/C=C/c2ccc(O)c(OC)c2)cc1` the figure was -8.32% (active); with `C=C[C@@H]1C[C@H](O)Cc2c(C)cc(C)cc2N1`, 102% (inactive).
`Cn1ncc2c(Sc3ccc(Cl)cc3)ncnc21`: the growth is 102% (inactive).
Still for that read-out and setting: the result for `COc1cc(/C=C/c2cc(/C=C/c3ccc(O)c(OC)c3)n(C(N)=O)n2)ccc1O` reads -24.6% (active).
Regarding `CO[C@H]1NC(=O)N(S(=O)(=O)c2ccc(Cl)cc2)[C@@H]1OC`, the growth is 106% (inactive).
The same measure, in the same setting: the result for `COc1ccc2[nH]c(=O)c3c4ccccc4cn3c2c1` reads 54.7% (inactive); that for `Nc1ncnc2c1c(-c1ccc(Oc3ccccc3)cc1)nn2C[C@@H]1SSC[C@@H]1O`, 2.67% (active); that for `C[n+]1c(/C=C/c2c(O)ccc3ccccc23)ccc2ccccc21`, 66.6% (inactive).
In the case of `Cc1ccc(S(=O)(=O)n2cc(C(=O)C(=O)N3CCOCC3)c3ccccc32)cc1`, the growth was 117% (inactive).
On the same count and under the same terms, with `COc1ccc2c(c1)[nH]c(=O)c1c3cc(OC)ccc3cn21` the figure was 62.3% (inactive).
Regarding `C=C[C@@H]1C[C@@H]2Cc3c(C)cc(C)cc3N1O2`, the growth is 101% (inactive).
With `C=C[C@@H]1C[C@H](O)Cc2cc(F)ccc2N1`, the growth was 98.7% (inactive).
